Source: the supplement of paper PMC8047044
Counter-ions that a name gives are not always drawn.

Each compound was assayed on Neuro-2a (assay: neurite formation score, plate-normalized to DMSO control mean 5.04 (score (0-8 scale)); higher = more or longer neurites). Details: 0.1 µM.
Experimental: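 Neuro-2a mouse neuroblastoma cells in PLL-coated 96-well plates were pre-treated for 1 h in DMEM(+) with each kinase inhibitor at 0.1 µM, then switched to serum-free DMEM(-) with inhibitor to induce neurite outgrowth and fixed about 2-3 h later. Three blinded observers scored neurite formation from 0 (no neurites) to 8 (long neurites on almost all cells).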

Structure (SMILES) | neurite formation score
CCc1cc(Nc2nccc(-c3c(-c4ccc(OC)c(C(=O)Nc5c(F)cccc5F)c4)nc4ccccn34)n2)c(OC)cc1N1CCC(N2CCN(S(C)(=O)=O)CC2)CC1 | 4.71
Nc1nc(N)c(N=O)c(OCC2CCCCC2)n1 | 4.71
c1cc(-c2cnn3cc(-c4ccc(N5CCNCC5)cc4)cnc23)c2cccnc2c1 | 4.75
COc1cc(Nc2ncc(F)c(Nc3ccc4c(n3)NC(=O)C(C)(C)O4)n2)cc(OC)c1OC | 4.58
COc1cc2c(Oc3ccc4[nH]c(C)cc4c3F)ncnc2cc1OCCCN1CCCC1 [Cediranib (AZD217)] | 4.71
COc1cc2/c(=N/c3ccc(Br)cc3F)nc[nH]c2cc1OCC1CCN(C)CC1 [Vandetanib (ZD6474)] | 5.09
COc1ccc(-c2cc3c(C)nc(N)nc3n([C@H]3CC[C@H](OCCO)CC3)c2=O)cn1 | 4.92
COc1cc2c(N3CCN(C(=O)Nc4ccc(OC(C)C)cc4)CC3)ncnc2cc1OCCCN1CCCCC1 [Tandutinib (MLN518)] | 4.58
CS(=O)(=O)c1ccc(-c2cnc(N)c(C(=O)Nc3ccccc3)n2)cc1 | 3.04
CCCCCCCCCCCCCC(=O)OC[C@H](CO)OC(=O)CCCCCCCCCCCCC [1,2-Dimyristoyl-sn-glycerol] | 5.08
COc1cc2c(Nc3ccc(NC(=O)c4ccccc4)cc3)ncnc2cc1OCCCN1CCOCC1 | 4.58
COc1ccc(S(=O)(=O)N(CCO)c2ccccc2CN(C)C/C=C/c2ccc(Cl)cc2)cc1 [KN-93 Phosphate] | 4.42
O=C1Nc2ccc(I)cc2/C1=C/c1cc(Br)c(O)c(Br)c1 | 4.25
COc1ccc(-c2ccc3c(N4CCOC[C@@H]4C)nc(N4CCOC[C@@H]4C)nc3n2)cc1CO | 3.21
Cc1[nH]nc2ccc(-c3cncc(OC[C@@H](N)Cc4ccccc4)c3)cc12 | 4.25
COc1cc(N2CCC(N)CC2)ccc1Nc1ncc(Cl)c(-c2c[nH]c3ccccc23)n1 | 4.92
N#Cc1cccc(-c2c[nH]c3ncnc(N4CCOCC4)c23)c1 | 4.75
CC(C)(C#N)c1ccc(N2C(=O)OCc3cnc4ccc(-c5cnc6ccccc6c5)cc4c32)cc1 | 4.25
Cc1cc(Nc2cc(N3CCN(C)CC3)nc(/C=C/c3ccccc3)n2)n[nH]1 | 3.92
Cn1cc(C2=C(c3cn(CCCSC(=N)N)c4ccccc34)C(=O)NC2=O)c2ccccc21 [Ro 31-8220 Mesylate] | 3.08

Structure (SMILES) | neurite formation score
CC(C)Oc1ccc(-c2cnc3c(-c4ccnc5ccccc45)cnn3c2)cc1 | 4.08
CC[C@@H]1C(=O)N(C)c2cnc(Nc3ccc(C(=O)N[C@H]4CC[C@H](N5CCN(CC6CC6)CC5)CC4)cc3OC)nc2N1C(C)C [BI6727 (Volasertib)] | 4.25
C=CC(=O)Nc1cccc(Nc2nc(Nc3ccc(OCCOC)cc3)ncc2F)c1 | 4.71
O=C1NC(=O)/C(=C/c2ccc3nccc(-c4ccncc4)c3c2)S1 | 5.42
Cc1ccc(-n2nc(C(C)(C)C)cc2NC(=O)Nc2ccc(OCCN3CCOCC3)c3ccccc23)cc1 [BIRB 796 (Doramapimod)] | 4.21
Cn1cc(-c2[nH]c3cc(NC(=O)[C@H](N)C4CCCCC4)cc4c3c2C=NNC4=O)cn1 | 4.25
CS(=O)(=O)N1CCN(Cc2cc3nc(-c4cccc5[nH]ncc45)nc(N4CCOCC4)c3s2)CC1 | 5.21
O=c1cc(N2CCOCC2)oc2c(-c3ccccc3)cccc12 | 4.21
COc1cc2ncc(-c3ccccc3)nc2cc1OC [Tyrphostin AG 1296] | 5.04
O=c1sn(-c2cccc3ccccc23)c(=O)n1Cc1ccccc1 [Tideglusib] | 5.08
Cc1cn(-c2cc(NC(=O)c3ccc(C)c(Nc4nccc(-c5cccnc5)n4)c3)cc(C(F)(F)F)c2)cn1 [Nilotinib(AMN-107)] | 5.21
CC(C)[C@H](CO)Nc1nc(Nc2cccc(Cl)c2)c2ncn(C(C)C)c2n1 [Purvalanol A] | 5.08
O=c1oc2c(O)c(O)cc3c(=O)oc4c(O)c(O)cc1c4c23 [Ellagic acid] | 4.42
CN(C)c1nc2c(Br)c(Br)c(Br)c(Br)c2[nH]1 | 5.25
O=C1NCCSc2c1sc1ccc(O)cc21 | 4.58
Cc1cc(Nc2cc(N3CCN(C)CC3)nc(Sc3ccc(NC(=O)C4CC4)cc3)n2)n[nH]1 [VX-680 (MK-0457,Tozasertib)] | 3.58
CC1=C(C(=O)Nc2cc3cn[nH]c3cc2F)C(c2ccc(C(F)(F)F)cc2)CC(=O)N1 (stereo not given) | 4.21
CNC(=O)c1ccc(-c2cnc3ncc(Cc4ccc5ncccc5c4)n3n2)cc1F | 4.09
CN(C)c1ccc(-c2nc3ncc(Cl)c(N4CCN(CC(=O)Nc5nccs5)CC4)c3[nH]2)cc1 | 4.09
Clc1ccc(C2(c3ccc(-c4cn[nH]c4)cc3)CCNCC2)cc1 | 4.54
